Data: PubChem BioAssay (Tox21)
Records with an inconclusive call do not appear. The source made the active and inactive calls. Unless noted, the call rests on the fitted dose curve; in most records, active means well fitted curve in the direction sought with a large enough effect in the repeat runs; inconclusive means weak or mixed curves; inactive means no such curve, though single readings can be large; an effect the other way counts as inactive or inconclusive.

Legend:
[1] = qHTS assay to identify small molecule agonists of the vitamin D receptor (VDR) signaling pathway - cell viability counter screen (AID 743224); further: series mostly up to about 63 µM; nearly all actives have a fitted effect of over 50% in size
Outline: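 Counter screen for cytotoxicity: VDR-bla cells at 2,000 cells/well, 16 h compound exposure, then CellTiter-Glo luminescence after the beta-lactamase measurement.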

[2] = qHTS assay to identify small molecule antagonists of the vitamin D receptor (VDR) signaling pathway - cell viability counter screen (AID 743225); further: nearly all actives have a fitted effect of over 50% in size
Outline: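 Cytotoxicity toward the VDR-bla HEK 293T line was scored by ATP-based CellTiter-Glo luminescence, read in the wells already used for the beta-lactamase readout after 16 h compound treatment under 3 nM 1-alpha,25-dihydroxyvitamin D3 stimulation.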

[3] = qHTS assay to identify small molecule agonists of the NFkB signaling pathway (AID 1159509; active means well fitted curve in the direction sought with a large enough effect in the signal ratio in the repeat runs, not every such curve was filed as active; the % refers to the signal ratio; further: series mostly up to about 61 µM)
Outline: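 Beta-lactamase reporter assay run in quantitative high-throughput format on an NF-kB-responsive ME-180 line, with 5 hr compound treatment and a FRET-based blue/green fluorescence readout.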

[4] = qHTS assay to identify small molecule agonists of the NFkB signaling pathway - cell viability counter screen (AID 1159515; calls by dose curve; further: series mostly up to about 61 µM; nearly all actives have a fitted effect of over 55% in size)
Outline: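 Counter screen run alongside the NFkB-bla agonist assay: ME-180 reporter cells exposed to compounds for 5 hr, then lysed with CellTiter-Glo in the same wells. Luminescence, read after 30 min, reflects viable cells.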

[5] = qHTS assay to identify small molecule agonists of the endoplasmic reticulum stress response signaling pathway (AID 1159516; active means well fitted activation curve with a large enough effect in the signal ratio in the repeat runs, not every such curve was filed as active; the % refers to the signal ratio)
Outline: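 For this screen, HeLa cells stably carrying beta-lactamase under the ER stress response element received test compounds, positive controls or DMSO for 5 hr at 37 C; B/G FRET substrate was then added and dual-wavelength emission recorded.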

[6] = qHTS assay to identify small molecule agonists of the endoplasmic reticulum stress response signaling pathway - cell viability counter screen (AID 1159517; calls by dose curve; further: series mostly up to about 61 µM; nearly all actives have a fitted effect of over 50% in size)
Outline: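 Cytotoxicity of test compounds toward ESRE-bla HeLa cells was assessed after 5 hr exposure. The luminescent CellTiter-Glo signal was measured 30 min after reagent addition.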

[7] = qHTS assay to identify small molecule antagonists of the retinoid-related orphan receptor gamma (ROR-gamma) signaling pathway - cell viability counter screen (AID 1159520); further: nearly all actives have a fitted effect of over 50% in size
Outline: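 Tet-on ROR gamma CHO cells (1,000/well) were plated 4 hr, given compounds in DMSO for 2 hr at 37 C, then induced with 1 uM final doxycycline for 16 hr. Viability was read as ATP by CellTiter-Glo luminescence after 30 min.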

[8] = molecular target: Nuclear receptor ROR-gamma (Homo sapiens) (UniProt P51449); assay: qHTS assay to identify small molecule antagonists of the retinoid-related orphan receptor gamma (ROR-gamma) signaling pathway (AID 1159521)
Outline: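 Readout: ONE-Glo luciferase luminescence, 30 min at room temperature. System: Tet-on RORγ CHO, RORE-LUC. Sequence: compound 2 h, doxycycline 1 uM final, 16 h at 37 C.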

[9] = qHTS assay to identify small molecule agonists of the AP-1 signaling pathway - cell viability counter screen (AID 1159525; calls by dose curve; further: nearly all actives have a fitted effect of over 55% in size)
Outline: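 Each titration point was normalised to DMSO and tetra n-octyl ammonium bromide controls. The read was Cell Titer Glo luminescence after 30 min at RT, following 5 h compound exposure of ME-180 AP-1-bla cells at 37 °C.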

[10] = qHTS assay to identify small molecule agonists of the AP-1 signaling pathway (AID 1159526; calls by dose curve)
[11] = molecular target: Retinoic acid receptor RXR-alpha (Homo sapiens) (UniProt P19793); assay: qHTS assay to identify small molecule agonists of the RXR signaling pathway (AID 1159527; calls by dose curve; further: nearly all actives have a fitted effect of over 35% in size)
Chain of Retinoic acid receptor RXR-alpha (Homo sapiens) (P19793 whole entry, looked up): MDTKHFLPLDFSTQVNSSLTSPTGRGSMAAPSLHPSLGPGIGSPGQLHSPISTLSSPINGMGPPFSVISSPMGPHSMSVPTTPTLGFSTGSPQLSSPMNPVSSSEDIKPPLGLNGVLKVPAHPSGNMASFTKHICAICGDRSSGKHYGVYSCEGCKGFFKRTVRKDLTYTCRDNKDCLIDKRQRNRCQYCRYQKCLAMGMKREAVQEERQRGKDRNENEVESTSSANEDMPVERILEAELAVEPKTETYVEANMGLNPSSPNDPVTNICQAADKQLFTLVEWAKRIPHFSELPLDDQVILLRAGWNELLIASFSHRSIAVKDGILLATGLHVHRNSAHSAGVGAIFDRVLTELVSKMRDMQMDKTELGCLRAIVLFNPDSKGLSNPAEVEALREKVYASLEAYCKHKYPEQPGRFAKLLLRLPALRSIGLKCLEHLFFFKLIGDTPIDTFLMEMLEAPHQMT
Outline: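 Reporter activation is measured as beta-lactamase activity via FRET substrate cleavage (emission 460/530 nm) in HEK 293T cells expressing an RXR-alpha-driven bla construct, following 16 hr compound exposure at 37 C.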

[12] = qHTS assay to identify small molecule agonists of the RXR signaling pathway - cell viability counter screen (AID 1159529)
Outline: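 Tox21 10K compounds were tested for cytotoxicity against GeneBLAzer RXR-alpha HEK 293T cells grown in 2% charcoal-stripped FBS. Exposure lasted 16 hr at 37 C, 5% CO2; viability read by CellTiter-Glo luminescence.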

[13] = qHTS assay to identify small molecule antagonists of the retinoid acid receptor (RAR) signaling pathway - cell viability counter screen (AID 1159551); further: nearly all actives have a fitted effect of over 35% in size
Outline: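 Measured by luminescent ATP detection, viability reflects C3RL4 cells treated 6 h at 37 C with test chemicals in the presence of 1 uM (final) retinol.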

[14] = qHTS assay to identify small molecule antagonists of the retinoic acid receptor (RAR) signaling pathway (AID 1159552; further: nearly all actives have a fitted effect of over 50% in size)
Outline: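 Overnight-plated C3RL4 reporter cells get compound, then retinol to 1 uM final; plates sit 6 hr at 37 C, 5% CO2. A luciferase reagent is added and light output recorded after 30 min at room temperature.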

[15] = qHTS assay to identify small molecule agonists of the retinoic acid receptor (RAR) signaling pathway (AID 1159553)
Outline: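 6 hr compound exposure (DMSO vehicle) of overnight-plated C3RL4 RARE-luc cells at 37 C; luminescence quantified after 30 min RT with luciferase reagent.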

Measured: Potency

O=NN1CCCCC1
inactive: [1] | [2] | [3] | [4] | [5] | [6] | [7] | [8] | [9] | [10] | [11] | [12] | [13]

CCC(Cl)[N+](=O)[O-] (stereo not drawn)
inactive: [1] | [2] | [3] | [4] | [5] | [6] | [7] | [8] | [9] | [10] | [11] | [12] | [13]

CSc1nc(N=[N+]=[N-])nc(NC(C)C)n1
inactive: [1] | [2] | [3] | [4] | [5] | [6] | [7] | [8] | [9] | [10] | [11] | [12] | [13]

O=NN1CCN(N=O)CC1
inactive: [1] | [2] | [3] | [4] | [5] | [6] | [7] | [8] | [9] | [10] | [11] | [12] | [13]

O=P(O)(Oc1ccccc1)Oc1ccccc1
inactive: [1] | [2] | [3] | [4] | [5] | [6] | [7] | [8] | [9] | [10] | [11] | [12] | [13]

OC(Cn1cncn1)(c1ccc(F)cc1)c1ccccc1F (stereo not drawn)
inactive: [1] | [2] | [3] | [4] | [5] | [6] | [7] | [8] | [9] | [10] | [11] | [12] | [13]

CCS(=O)(=O)C(C)(C)S(=O)(=O)CC
inactive: [1] | [2] | [3] | [4] | [5] | [6] | [7] | [8] | [9] | [10] | [11] | [12] | [13]

COC(=O)C(c1ccccc1)C1CCCCN1 (stereo not drawn)
inactive: [1] | [2] | [3] | [4] | [5] | [6] | [7] | [8] | [9] | [10] | [11] | [12] | [13]

COP(N)(=S)Oc1ccccc1C(=O)OC(C)C (stereo not drawn)
inactive: [1] | [2] | [3] | [4] | [5] | [6] | [7] | [8] | [9] | [10] | [11] | [12] | [13]

N#Cc1c(Cl)cccc1Cl
inactive: [1] | [2] | [3] | [4] | [5] | [6] | [7] | [8] | [9] | [10] | [11] | [12] | [13]

O=C(O)c1ccc2[nH]cc(CCCCN3CC=C(c4ccccc4)CC3)c2c1
inactive: [1] | [2] | [3] | [4] | [5] | [6] | [7] | [8] | [9] | [10] | [11] | [12] | [13]

COCC(=O)N(c1c(C)cccc1C)N1CCOC1=O
inactive: [1] | [2] | [3] | [4] | [5] | [6] | [7] | [8] | [9] | [10] | [11] | [12] | [13]

CN(C)CCc1ccc(O)cc1
inactive: [1] | [2] | [3] | [4] | [5] | [6] | [7] | [8] | [9] | [10] | [11] | [12] | [13]

COc1cc(OC)nc(Oc2cccc(Oc3nc(OC)cc(OC)n3)c2C(=O)O)n1
inactive: [3] | [4] | [5] | [6] | [7] | [8] | [9] | [10] | [11] | [12] | [13]

COc1cc(OC)nc(Sc2cccc(Cl)c2C(=O)O)n1
inactive: [1] | [3] | [4] | [5] | [6] | [7] | [8] | [9] | [10] | [11] | [12] | [13]

ClC(Cl)(Cl)C(Cl)(Cl)Cl
inactive: [1] | [2] | [3] | [4] | [5] | [6] | [7] | [8] | [9] | [10] | [11] | [12] | [13]

CCCCCCI
inactive: [1] | [3] | [4] | [5] | [6] | [7] | [8] | [9] | [10] | [11] | [12] | [13]

NC(=O)c1cc([N+](=O)[O-])cc([N+](=O)[O-])c1
inactive: [1] | [2] | [3] | [4] | [5] | [6] | [7] | [8] | [9] | [10] | [11] | [12] | [13]

O=C1CN=C(c2ccccc2)c2cc([N+](=O)[O-])ccc2N1
inactive: [1] | [2] | [3] | [4] | [5] | [6] | [7] | [8] | [9] | [10] | [11] | [12] | [13]

Fc1ccc(C2(Cn3cncn3)OC2c2ccccc2Cl)cc1 (stereo not drawn)
inactive: [3] | [4] | [5] | [6] | [7] | [8] | [9] | [10] | [12] | [13] | [14] | [15]

O=C(N[C@H]1CN2CCC1CC2)c1cc2ccoc2cn1
inactive: [1] | [3] | [4] | [5] | [6] | [7] | [8] | [9] | [10] | [12] | [13] | [14] | [15]
